# About 3,300 (0.97%) of roughly 340,000 compounds were called active. This is one part of a sample in which actives are shown more often than they occur.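 How the source made its calls: active means mean activation above about 17%, with every replicate also reaching it (limit read from the data, passing the limit was not always enough); inconclusive means only one of the two conditions met; inactive means the rest.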
# Biological target: Protein FosB (Mus musculus) (UniProt P13346)
# Assay: enhancers of mouse delta FosB DNA binding – biochemical, fluorescence polarization, TAMRA-CDK5 oligo, single point, primary screen (AID 493131);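 further: fluorescence polarization rise as delta FosB binds a TAMRA Cdk5 AP-1 oligo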
# Details: purified delta FosB, at 25 µM, active compounds read high, percent of positive-control signal above neutral wells
# Protein FosB (Mus musculus), sequence (P13346 whole entry, looked up): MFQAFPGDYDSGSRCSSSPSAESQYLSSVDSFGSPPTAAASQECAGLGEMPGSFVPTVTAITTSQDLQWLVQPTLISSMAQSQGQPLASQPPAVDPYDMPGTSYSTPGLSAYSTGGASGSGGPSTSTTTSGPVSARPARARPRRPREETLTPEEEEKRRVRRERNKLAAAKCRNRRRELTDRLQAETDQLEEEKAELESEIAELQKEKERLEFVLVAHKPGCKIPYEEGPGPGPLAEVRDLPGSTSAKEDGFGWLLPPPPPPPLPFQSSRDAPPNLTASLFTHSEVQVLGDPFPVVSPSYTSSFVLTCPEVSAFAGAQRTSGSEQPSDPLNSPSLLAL
row,SMILES,activation
1,CC(C)C[C@H]1CN([C@@H](CC(C)C)CN2CCC[C@@H]2CN2C(=O)C(=O)NC[C@@H]2Cc2ccccc2)C(=O)C(=O)N1CCc1ccccc1,-16% (inactive)
2,Cc1cc(Nc2cc(N3CCN(C)CC3)nc(Sc3ccc(NC(=O)C4CC4)cc3)n2)n[nH]1,3.28% (inactive)
3,Cc1ccc(NC(=O)COc2ccc(/C=N\NC(=O)c3cccnc3)cc2)cc1C,82.7% (active)
4,CCCCn1c(N)c(N(CCC(C)C)C(=O)COC(=O)c2ccc(CC)cc2)c(=O)[nH]c1=O,23.1% (active)
5,CC(NS(=O)(=O)c1ccc(Cl)cc1)C(=O)Nc1ccc2c(c1)OCCO2 (centres undefined),1.9% (inactive)
6,CCOC(=O)N1CCN(S(=O)(=O)c2ccc(-n3cnnn3)cc2)CC1,-6.35% (inactive)
7,Cc1ccc(S(=O)(=O)N2CCN(C(=O)COC(=O)c3c(C)cc(C)cc3C)CC2)c(C)c1,-5.88% (inactive)
8,COc1ccc(CCN(Cc2cc3cccc(C)c3[nH]c2=O)C(=O)N2CCCC2)cc1OC,-15.7% (inactive)
9,Brc1ccccc1C1Nc2cccc3cccc(c23)N1,-8.49% (inactive)
10,COc1cc2[nH]c(=O)n(CCC(=O)NC3CCN(Cc4ccccc4)CC3)c(=O)c2cc1OC,-7.1% (inactive)
11,C#CCOCCOCCOCCNc1nc(N2CCN(C(=O)[C@H](CCCCN)n3cc([C@@H](N)C(C)CC)nn3)CC2)nc(N2CCN(C(=O)[C@H](Cc3ccc(O)cc3)n3cc([C@@H](N)C(C)CC)nn3)CC2)n1 (some centres undefined),15.3% (inactive)
12,CCN(CC)CCNc1ccc(Cl)cc1[N+](=O)[O-],4.58% (inactive)
13,Cc1cc(NC(=O)Nc2c[nH]c(=O)[nH]c2=O)ccc1Br,27% (active)
14,O=C(NN=CC=Cc1ccccc1)C(O)C(O)C(=O)NN=CC=Cc1ccccc1 (centres undefined),2.15% (inactive)
15,CC1CCCCC1NC(=O)/C(C#N)=C/C=C/c1ccccc1[N+](=O)[O-] (centres undefined),-2.37% (inactive)
16,C=CCn1c(Oc2ccc(C(=O)OC)cc2)nc2c1c(=O)n(C)c(=O)n2C,2.74% (inactive)
17,COc1ccc(C(=O)Nc2ccccc2C(=O)N2CCN(c3ccccc3)CC2)cc1,-0.701% (inactive)
18,CS(=O)(=O)N(CC(=O)N1CCCC1)Cc1ccccc1,-9% (inactive)
19,CN1CCN(c2nc(Nc3ccc(O)cc3)nc3ccccc23)CC1,10.9% (inactive)
20,Cc1ccc(-n2c(SCC(=O)Nc3ccc4c(c3)OCO4)nnc2-c2ccccn2)cc1,-2.46% (inactive)
21,O=[N+]([O-])c1cc2ccccc2nc1-c1ccccc1,-4.74% (inactive)
22,COC(=O)c1ccc(CSc2ccc(S(=O)(=O)N3CCCCC3)cn2)cc1,8.71% (inactive)
23,Cc1cc(C)n(CC(O)COc2ccc(C(C)(C)C)cc2)n1 (centres undefined),-7.22% (inactive)

row,SMILES,activation
1,CCCCC1N2CC3([N+](=O)[O-])CN1CC([N+](=O)[O-])(C2)C3(C)C (centres undefined),0.0626% (inactive)
2,CC(C)c1cc(C(=O)N/N=C/C(Br)=C/c2ccccc2)n[nH]1,-3.49% (inactive)
3,CCOC(=O)C1=C(O)/C(=C/c2ccc(OCC(=O)Nc3ccc(C)cc3)cc2)N=C1C,30.5% (active)
4,COc1ccc(-c2cc(=O)oc3cc(OC(C)C(=O)Nc4ccc(CN5CCOCC5)cc4)ccc23)cc1 (centres undefined),28.5% (active)
5,CCOc1ccc(N(C)S(=O)(=O)c2cnc[nH]2)cc1,-0.199% (inactive)
6,COc1cc(C(=O)N2CCN(C/C=C/c3ccccc3)CC2)cc(OC)c1C,-7.31% (inactive)
7,CCn1ccnc1CNC(=O)CC1C(=O)NCCN1Cc1ccc(F)cc1Cl (centres undefined),-11.3% (inactive)
8,COc1ccccc1CNC(=O)c1cc(=O)c2ccccc2o1,-8.74% (inactive)
9,COc1cc(C(=O)NC2CCN(Cc3ccccc3)CC2)cc(Cl)c1OC(C)C,-2.75% (inactive)
10,O=C(N/N=C/c1ccco1)c1ccc(NC(=O)C2CC2)cc1,31.9% (active)
11,CC(=O)Nc1ccc(NC(=O)COc2ccccc2C(=O)Nc2cccc(Cl)c2Cl)cc1,26% (active)
12,O=C1c2ccncc2C(=O)N1C1CCCCC1,-3.57% (inactive)
13,Cn1ccnc1SCC(=O)Nc1ccc2c(c1)OCCO2,-4.18% (inactive)
14,O=C(Cc1ccc(Br)cc1)NCCN1CCOCC1,7.04% (inactive)
15,CCOC(=O)c1cc(=O)c2ccc(OCc3ccccc3)cc2o1,-2.05% (inactive)
16,O=C(NC1CCCCC1)n1c(=O)oc2cc(S(=O)(=O)N3CCCCC3)ccc21,3.88% (inactive)
17,COc1ccc2nc(C)cc(Nc3cccc(C(=O)O)c3)c2c1,-0.297% (inactive)
18,O=C(CN(Cc1ccccc1)C(=O)CCC(=O)Nc1ccccn1)NCCc1ccccc1,-12.5% (inactive)
19,COc1ccc(CCNC(=O)c2nnc(CS(=O)(=O)c3ccccc3)o2)cc1OC,-8.02% (inactive)
20,Cc1c(C(=O)NCCN2CCOCC2)sc2nc(-c3ccc(F)cc3)cn12,-10.6% (inactive)
21,O=c1c(/C=N/O)coc2ccc(Cl)cc12,-6.61% (inactive)
22,COc1ccc(N2CCN(C(=O)[C@@H](NC(=O)c3cc(OC)cc(OC)c3)C(C)C)CC2)cc1,-9.58% (inactive)
23,COc1ccc(Nc2nc(NCc3ccco3)nc(N/N=C/c3ccccc3Cl)n2)cc1,43% (active)

row,SMILES,activation
1,CN(CC(=O)Nc1ccc(Cl)cc1)C(=O)CNC(=O)c1ccc2ccccc2c1,38.6% (active)
2,COC(=O)C1=C(O)/C(=C/c2ccc(OCC(=O)Nc3ccccc3)cc2)N=C1C,13.8% (inactive)
3,O=C1c2ccccc2C(=O)N1CCCCCCN1C(=O)c2ccccc2C1=O,-2.1% (inactive)
4,Cc1cccc(OCC(O)CN2CCN(CCN3C(=O)c4cccc5cccc(c45)C3=O)CC2)c1C (centres undefined),62.2% (active)
5,Cc1csc(CN(C)C(=O)CC2C(=O)NCCN2CC(C)(C)C)n1 (centres undefined),-10.6% (inactive)
6,CC(=O)Nc1sc2c(c1C(c1cccc(F)c1)N1CCN(CCO)CC1)CCCC2 (centres undefined),-12.2% (inactive)
7,Cc1ccc(NC(=O)CCC(=O)N2CCC(c3ccccc3)=N2)cc1S(=O)(=O)N1CCCCC1,10.2% (inactive)
8,Cc1ccc2nc(-c3ccccn3)cc(C(=O)Nc3ccc4c(c3)OCO4)c2c1,36.9% (active)
9,COc1ccc(OC)c(NC(=O)C2CCCN2S(=O)(=O)c2cccc3nsnc23)c1 (centres undefined),-12.4% (inactive)
10,CCCc1cc(=O)[nH]c(SCC(=O)Nc2sc3c(c2C#N)CCCC3)n1,-10.9% (inactive)
11,COCCNC(=O)c1snc2ccc(Cl)cc12,-8.32% (inactive)
12,O=C1c2cccnc2C(Nc2ccc(S(=O)(=O)N3CCCCCC3)cc2)N1Cc1ccccc1 (centres undefined),-10.2% (inactive)
13,C=CCNC(=O)/C=C/c1ccc(C(C)C)cc1,-5.28% (inactive)
14,Cc1sc2ncnc(N3CCC(C(=O)Nc4nc5ccc(Cl)cc5s4)CC3)c2c1C,43.5% (active)
15,Cc1sc2ncnc(N3CCC(C(=O)Nc4ccc(F)cc4Cl)CC3)c2c1C,-2.12% (inactive)
16,CC(OC(=O)c1cc2ccccc2o1)C(=O)Nc1ccc(N2CCOCC2)cc1 (centres undefined),-0.675% (inactive)
17,CCCCNC(=S)N/N=C1\CCCCc2ccccc21,-5.41% (inactive)
18,C#CCOCCOCCOCCNc1nc(N2CCN(C(=O)[C@H](CCC(=O)O)n3cc(CN)nn3)CC2)nc(N2CCN(C(=O)[C@H](CCC(=O)O)n3cc(CN)nn3)CC2)n1,-0.339% (inactive)
19,O=C(Nc1ccccc1C(F)(F)F)c1cc(-c2ccc(O)cc2)on1,0.0145% (inactive)
20,COC(=O)C(C(=O)Nc1cccc(Cl)c1C)C1CCCC1 (centres undefined),0.709% (inactive)
21,Cc1ccc2nc(NC(=O)C3CCN(S(=O)(=O)c4ccc5c(c4)oc(=O)n5C)CC3)sc2c1,28.8% (active)
22,COC(=O)C1=C(C)N(c2ccc(C)cc2)/C(=C/c2ccc(O)cc2)C1=O,-7.3% (inactive)
23,CCOc1ccc(-n2c(SCC(=O)Nc3ccc(OC)cc3)nc3sc4c(c3c2=O)CCN(C)C4)cc1,50.3% (active)

row,SMILES,activation
1,Cc1nn(C)cc1CNC(=O)Nc1ccc(Cl)cc1,-6.86% (inactive)
2,COc1ccc2sc(-c3ccc(N(C)C)cc3)c(C#CCO)c2c1,-9.84% (inactive)
3,O=C(N/N=C/c1ccc(OCc2ccccc2)cc1)c1ccc(O)cc1,19.7% (active)
4,COc1cccc(/C=C2\Sc3ccc(C(=O)NCC4CCCO4)cc3N(C)C2=O)c1 (centres undefined),0.556% (inactive)
5,COc1ccccc1NC(=O)Nc1nnc(Cc2ccc(F)cc2)s1,-2.06% (inactive)
6,Cc1sc2nc(COC(=O)C(NC(=O)c3ccc(Cl)cc3Cl)C(C)C)[nH]c(=O)c2c1C (centres undefined),-6.82% (inactive)
7,COc1ccc(C(=O)Nc2ccccc2C(=O)N/N=C/c2ccccc2OC)cc1,38% (active)
8,CCOc1ccc2nc(NC(=O)c3cc([N+](=O)[O-])ccc3N3CCOCC3)sc2c1,26.6% (active)
9,CCc1ccc(CNC(=O)C2CC(=O)N(CCc3ccc(C)cc3)C2)cc1 (centres undefined),-3.6% (inactive)
10,Cc1ccc(NC(=O)/C(=C\c2ccccc2)NC(=O)c2ccco2)cc1,10.9% (inactive)
11,Cc1ccc(C(=O)NNc2ncnc3ccccc23)cc1,-2.14% (inactive)
12,COc1ccccc1C1=Nc2cccc3cccc(c23)N1,-1.27% (inactive)
13,O=C1/C(=C/c2ccc3c(c2)OCO3)Oc2cc(OCC(=O)N3CC(O)C[C@H]3C(=O)O)ccc21 (some centres undefined),-7.81% (inactive)
14,O=C(Nc1ccccc1)Nc1nnc(COc2ccccc2F)s1,28.4% (active)
15,O=S(=O)(NCC1CN(S(=O)(=O)c2ccc3c(c2)OCCO3)C1)c1c(F)cccc1F,2.95% (inactive)
16,Cc1ccccc1NC(=O)CCOc1ccccc1,-7.98% (inactive)
17,CCCOc1ccc(Cn2c(O)cc(=O)[nH]c2=O)cc1,3.75% (inactive)
18,COc1ccc(/C=C/C(=O)Nc2ccc(C)cc2)cc1S(=O)(=O)N1CCOCC1,-1.41% (inactive)
19,Cc1nc(/N=C(\N)NC(=O)NC2CCCCC2)nc2ccccc12,3.68% (inactive)
20,COc1cc2ccccc2cc1C(=O)Nc1ccccc1C,-12.4% (inactive)

# Source: PubChem BioAssay AID493131 (Broad Institute, 2011)
